Laboratory results reported in the supplement of paper PMC3545927.
The list shows a part of the results. The true hit rate is not given.

Target: furin, P09958
Experiment: furin cleavage Z-score vs untreated control; higher = more cleavage, active = 3.5 or more, inactive = 1 or less, 8 variable residues between constant flanks
Method in brief: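 Purified furin digested bead-held 8-mer peptide–cDNA fusions at 1:10 enzyme:substrate in 0.01 ml of 50 mM HEPES pH 7.5 with CaCl2 and NaCl for 7.5, 15 or 30 min. The cleavage Z-score compares sequencing counts of released DNA with furin-free reactions on a log scale, with lowess adjustment and median absolute deviation scaling.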

furin, P09958, sequence (P09958 whole entry): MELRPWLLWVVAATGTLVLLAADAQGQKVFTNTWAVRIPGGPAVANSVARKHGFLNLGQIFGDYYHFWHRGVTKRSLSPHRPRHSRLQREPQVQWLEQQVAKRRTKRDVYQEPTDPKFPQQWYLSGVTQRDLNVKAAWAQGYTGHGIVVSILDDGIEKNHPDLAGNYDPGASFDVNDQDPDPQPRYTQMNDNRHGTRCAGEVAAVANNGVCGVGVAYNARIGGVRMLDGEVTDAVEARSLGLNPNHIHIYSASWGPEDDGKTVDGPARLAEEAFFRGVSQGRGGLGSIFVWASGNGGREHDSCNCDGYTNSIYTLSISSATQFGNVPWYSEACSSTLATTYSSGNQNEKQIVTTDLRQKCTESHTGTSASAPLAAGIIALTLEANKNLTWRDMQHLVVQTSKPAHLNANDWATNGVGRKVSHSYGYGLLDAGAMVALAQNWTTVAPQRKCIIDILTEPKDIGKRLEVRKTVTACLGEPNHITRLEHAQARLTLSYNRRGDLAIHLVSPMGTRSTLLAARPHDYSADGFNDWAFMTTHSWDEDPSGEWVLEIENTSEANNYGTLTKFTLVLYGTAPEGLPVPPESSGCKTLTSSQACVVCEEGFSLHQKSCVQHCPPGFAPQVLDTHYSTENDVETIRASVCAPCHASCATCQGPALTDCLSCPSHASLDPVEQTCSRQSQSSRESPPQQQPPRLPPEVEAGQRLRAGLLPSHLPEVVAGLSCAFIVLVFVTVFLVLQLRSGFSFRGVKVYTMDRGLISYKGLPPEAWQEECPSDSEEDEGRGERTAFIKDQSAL

Sequence | furin cleavage Z-score (7.5 min) | furin cleavage Z-score (15 min) | furin cleavage Z-score (30 min)
CADNEVVTSTAGNASASA [HC2301] | -1.07 (inactive) | -0.505 (inactive) | 0.105 (inactive)
CAQSFQVAHLAGNASASA [HC771] | 0.912 (inactive) | 0.131 (inactive) | 0.722 (inactive)
CAEVVTNTWVAGNASASA [HC158] | -1.52 (inactive) | -0.248 (inactive) | -0.0393 (inactive)
CAFCHSKKKCAGNASASA [HC857] | -1.27 (inactive) | -0.504 (inactive) | -0.238 (inactive)
CAALAAYCLSAGNASASA [HC995] | 1.28 | -0.793 (inactive) | 0.489 (inactive)
CARFVRDACAAGNASASA [FS-2928] | 0.546 (inactive) | 1.42 | 3.66 (active)
CADDGRTCVDAGNASASA [FS-1981] | -1.75 (inactive) | -1.46 (inactive) | -0.526 (inactive)
CARFIRGVVDAGNASASA [FS-2332] | 3.17 | 2.98 | 5.27 (active)
CARFVRFVPLAGNASASA [FS-1706] | 1.17 | 1.76 | 4.38 (active)
CARTRKFVVDAGNASASA [FS-2315] | 0.233 (inactive) | -0.721 (inactive) | -0.0413 (inactive)
CARLRRVICAAGNASASA [FS-2997] | -0.794 (inactive) | -0.656 (inactive) | -0.232 (inactive)
CARSLRFVTLAGNASASA [FS-1793] | 0.3 (inactive) | 1.63 | 1.68
CARFDRQASAAGNASASA [FS-2011] | -0.397 (inactive) | -0.361 (inactive) | -1.3 (inactive)
CAREKKDVPLAGNASASA [FS-3187] | 0.508 (inactive) | 2.05 | -1.3 (inactive)
CARKKKCKICAGNASASA [FS-2689] | -0.917 (inactive) | -0.723 (inactive) | -0.00697 (inactive)
CAMTPCSAHLAGNASASA [HC2466] | -1.89 (inactive) | 0.877 (inactive) | -0.495 (inactive)
CAEFPCHRPSAGNASASA [HC2327] | -0.796 (inactive) | -0.578 (inactive) | -1.81 (inactive)
CAEITTPCSGAGNASASA [HC1964] | -1.53 (inactive) | -0.885 (inactive) | -1.78 (inactive)
CATTACSGSWAGNASASA [HC1863] | -0.8 (inactive) | -0.656 (inactive) | -0.444 (inactive)
CASHPCSAHLAGNASASA [HC2495] | 1.02 | 0.719 (inactive) | 0.0481 (inactive)
CAYLSRVARSAGNASASA [FS-738] | 9.42 (active) | 9.32 (active) | 8.94 (active)
CASPPVVPQSAGNASASA [HC768] | -0.954 (inactive) | 0.785 (inactive) | -0.882 (inactive)

Sequence | furin cleavage Z-score (7.5 min) | furin cleavage Z-score (15 min) | furin cleavage Z-score (30 min)
CASHAVVARSAGNASASA [FS-1080] | 4.85 (active) | 4.91 (active) | 5.66 (active)
CAWRCRVARSAGNASASA [FS-897] | 5.68 (active) | 5.73 (active) | 6.03 (active)
CAAPPPSWDQAGNASASA [HC960] | -0.113 (inactive) | -0.447 (inactive) | -0.277 (inactive)
CALVILNAASAGNASASA [HC536] | 1.04 | -0.834 (inactive) | 0.192 (inactive)
CAEAPCHRPSAGNASASA [HC2323] | 0.662 (inactive) | -0.37 (inactive) | -0.247 (inactive)
CAMESCSQHLAGNASASA [HC1717] | 0.437 (inactive) | 1.13 | -0.426 (inactive)
CATTPCSDSWAGNASASA [HC1891] | -1.12 (inactive) | -0.376 (inactive) | -2.36 (inactive)
CAMEKCSQHLAGNASASA [HC1714] | 1.25 | 0.88 (inactive) | 0.181 (inactive)
CALPQDAVSRAGNASASA [HC899] | 0.79 (inactive) | -0.97 (inactive) | -1.66 (inactive)
CALPAPNYTFAGNASASA [HC1197] | 0.169 (inactive) | -0.15 (inactive) | -0.727 (inactive)
CAIPARELRNAGNASASA [FS-254] | 1.11 | 0.407 (inactive) | -8.8e-05 (inactive)
CALPQRLPRAAGNASASA [FS-1363] | 10.1 (active) | 7.22 (active) | 9.33 (active)
CAIPARMKRAAGNASASA [FS-599] | 10.3 (active) | 9.08 (active) | 8.29 (active)
CALSIRDKRKAGNASASA [FS-136] | 4.28 (active) | 3.15 | 5.72 (active)
CALPARDKRKAGNASASA [FS-356] | 3.1 | 4.69 (active) | 4.42 (active)
CALPQRAYALAGNASASA [HC562] | -0.111 (inactive) | 0.523 (inactive) | 0.909 (inactive)
CALSIRDARMAGNASASA [FS-1466] | -0.476 (inactive) | 0.981 (inactive) | -0.151 (inactive)
CASLTERLYVAGNASASA [HC1498] | -0.595 (inactive) | 0.519 (inactive) | 0.245 (inactive)
CATTPCSGSSAGNASASA [HC1937] | -1.48 (inactive) | -0.199 (inactive) | -0.0714 (inactive)
CAMALTLSPYAGNASASA [HC574] | -0.719 (inactive) | -0.267 (inactive) | 0.328 (inactive)
CAGVEHRLEAAGNASASA [HC478] | -0.376 (inactive) | -1.52 (inactive) | -2.05 (inactive)
